Screening data from PubChem BioAssay.
BioA inh: blocks M. tuberculosis BioA enzyme activity | purified M. tuberculosis BioA enzyme, plate reader | inhibition, % at 9.99 µM | hit rate 0.096% among 360,000 | AID 602481; in the data active = inhibition above about 40%
TcdB inh: blocks C. difficile toxin B glycohydrolase activity. P18177. TcdB glycohydrolase enzymatic assay, plate reader. inhibition, % at 9.99 µM. hit rate 0.24% among 350,000. AID 652162; in the data active = inhibition above about 10%
Vc quorum ag-1: quorum light induction in luxS cqsA deficient V. cholerae; hit rate 0.16% among 350,000; AID 588436; activation, % at 18.7 µM; V. cholerae BH1578 lux reporter, luminescence, 6 h; in the data active = activation mostly above about 9.7%, no sharp cut-off
VHR inh abs: DUSP3 (human) phosphatase inhibition. inhibition, % at 13.3 µM. P51452. hit rate 0.52% among 290,000. recombinant VHR phosphatase, pNPP absorbance. AID 1654; in the data active = inhibition above about 50%
Yp Topo-I inh: inhibitors of Yersinia pestis topoisomerase I. Y. pestis Topo-I cleavage product accumulation, plate reader. AID 504884. activity, % at 10 µM. hit rate 0.064% among 360,000; in the data active = activity above about 50%, passing the limit was not always enough
PfHsp40 rescue: restores yeast growth despite PfHsp40 toxicity. growth rescue, % at 12.5 µM. AID 504582. S. cerevisiae expressing PfHsp40, growth rescue, ATP luminescence. hit rate 0.68% among 340,000; in the data active = growth rescue above about 28%, passing the limit was not always enough;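 also: yeast W303a lacking pdr1 and pdr3 grown in galactose medium; growth measured after three days at 30 °C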
Vc quorum ag-2: quorum light induction in BH1578 reporter strain. 620 tested, under 10 active. V. cholerae BH1578 lux reporter, luminescence, 6 h. shares compounds with Vc quorum ag-1. activation, % at 50 µM; call rule not given here
Starred values were filed as active, the others as inactive; i = inactive; x = no result shown. Sampled rows, rich in hits. Any-hit rate of the full collection: about 1.2%.

SMILES	BioA inh	TcdB inh	Vc quorum ag-1	VHR inh abs	Yp Topo-I inh	PfHsp40 rescue	Vc quorum ag-2
Cc1ccc(C)c(-c2ccc(=O)n(Cc3ccc(F)cc3Cl)n2)c1	3	5	0	5	42	6	x
CCC(NC(=O)Nc1nccs1)(C(F)(F)F)C(F)(F)F	0	x	17*	41	-2	0	1
CC(C)NC(=O)N(C)C[C@@H]1Oc2ccc(NC(=O)CCC(F)(F)F)cc2C(=O)N([C@H](C)CO)C[C@@H]1C	0	1	x	x	x	x	x
CN(C)C1=NC[C@H](Cc2ccccc2)N1CCCCc1ccccc1	9	-1	1	x	-4	-1	x
O=C(O)CC[N+](=O)[O-]	0	1	i	x	1	0	x
Cc1ccc(C(=O)Nc2nc(-c3ccccn3)cs2)o1	x	0	-1	12	-8	1	x
Cc1ccc2nc(N3CCN(C(=O)c4ccc(F)cc4)CC3)c(C#N)cc2c1	0	1	2	6	-1	0	x
COc1ccc(CNC(=O)CSc2nc3c(oc4ccccc43)c(=O)n2CC2CCCO2)cc1 (stereo not drawn)	-3	1	14	x	-2	0	0
O=C(NCc1ccc2c(c1)OCO2)C1CCCN1C(=O)Nc1cccc(Cl)c1 (stereo not drawn)	-2	x	5.6*	10	6	0	0
O=C(NCc1ccco1)c1ccc(Cl)c(S(=O)(=O)N2CCOCC2)c1	-1	x	-1	17	1	0	x
C[C@@H]1CN([C@H](C)CO)C(=O)Cc2cc(NC(=O)Nc3ccccc3)ccc2O[C@@H]1CN(C)S(=O)(=O)c1ccccc1	0	0	x	x	x	x	x
O=C(COC(=O)c1ccc(O)cc1)c1ccc2c(c1)OCCO2	-3	2	14	x	2	1	6
Cc1ccccc1-n1nnnc1-c1ccccc1	-1	x	27	12	-5	0	0
O=C(NCc1ccccc1)/C(=C/c1ccc([N+](=O)[O-])cc1)NC(=O)c1ccco1	-2	0	i	12	2	0	x
CCCCCCN1C(=O)C(O)=C(C(C)=O)C1c1ccccc1[N+](=O)[O-] (stereo not drawn)	x	-1	-1	1	2	2	x
COc1ccc(S(=O)(=O)N2CCCC(C(=O)NCc3ccc(F)cc3)C2)cc1 (stereo not drawn)	-1	0	-1	7	8	0	x
O=C(COC(=O)c1cc(Cl)ccc1Cl)NC1CCCC1	-1	-1	28*	-11	0	0	29
CCOC(=O)CC(=O)CSc1nc(C)cc(C)c1C#N	0	x	-3	-1	-7	0	x
Cc1ccc(Oc2ccc(Cl)cc2NC(=O)c2cnccn2)cc1	-4	x	17*	0	-15	0	0
CC1(C(=O)N2CCN(c3ccc([N+](=O)[O-])cc3)CC2)CC1(Cl)Cl (stereo not drawn)	7	1	25	5	3	-1	2
Cc1cc(C(=O)OCC(=O)NC2CCCCC2)c(C)o1	-2	x	175*	19	2	-1	660
Cc1ccc(C)c(S(=O)(=O)Nc2ccc(-n3cnnn3)cc2)c1	0	x	37*	x	-2	0	0
Cc1ccc(-c2csc(NC(=O)C3=COCCO3)n2)cc1	x	x	-3	7	7	6	x
CC1CCCCC1NC(=O)COC(=O)c1ccccc1NC(=O)c1ccco1 (stereo not drawn)	-2	x	21*	-5	-2	6	0
COc1cccc(NC(=O)C2CC(=O)OC23CCOC(C)(C)C3)c1 (stereo not drawn)	0	x	18	19	8	2	0
SMILES	BioA inh	TcdB inh	Vc quorum ag-1	VHR inh abs	Yp Topo-I inh	PfHsp40 rescue	Vc quorum ag-2
CCc1sc(N(C(=O)Cc2ccccc2)c2ccc(F)cc2)nc1-c1ccccc1	-1	x	24	27	26	-2	1
O=C(O)Cc1ccc(C(=O)c2ccccc2)s1	2	x	i	15	-1	1	x
Cc1noc(C)c1C(=O)OCC(=O)c1c[nH]c2ccccc12	1	x	12	18	3	-1	0
COc1cc(NC(=O)CCc2nnc3ccc(N4CCN(c5cccc(OC)c5)CC4)nn23)cc(OC)c1	-1	1	0	18	16	-1	x
CCOc1ccc(S(=O)(=O)N(CCO)CCO)cc1-c1nc2c(C(C)(C)C)nn(C)c2c(=O)[nH]1	x	x	12	-2	6	0	0
CCCOC(=O)c1ccc(NC(=O)C2CCCO2)cc1 (stereo not drawn)	-1	x	17*	-12	-5	1	0
O=C(Nc1nccs1)C(NS(=O)(=O)c1ccc(Br)s1)c1ccccc1 (stereo not drawn)	-2	x	25*	5	-9	0	0
O=C(COC(=O)/C=C/c1cccc(F)c1)NC1CCCC1	-2	0	24	x	2	0	105
O=C(c1cccs1)N1C[C@@H](n2cc(-c3ccc(F)cc3)nn2)[C@H](O)C[C@@H]1c1ccc(Cl)cc1	-8	1	1	x	-8	x	x
COc1ccc(NC(=O)CSc2nncs2)cc1OC	x	x	-2	4	1	-2	x
Cc1ccccc1NC(=O)Nc1ccc2c(c1)C(=O)N(C)[C@@H]1CC[C@H](CC(=O)NCC3CC3)O[C@H]1CO2	-2	4	x	x	x	x	x
CC1CCCN(C(=O)Cn2c(-c3nonc3N)nc3ccccc32)C1 (stereo not drawn)	-2	x	14	8	0	-1	1
COCCNc1nc2c(c(=O)n(Cc3ccc(OC)cc3)c(=O)n2C)n1C	0	x	14	-10	2	1	0
O=C(Oc1ccc(=O)n(-c2ccccc2)n1)c1cccc(Cl)c1	-1	x	25*	16	-5	0	0
CC(=O)c1ccc(N2CCN(C(=O)C3CCCN3S(=O)(=O)c3cccc4nsnc34)CC2)cc1 (stereo not drawn)	-1	1	i	-9	9	0	x
Cc1ccc(NC(=O)C(=O)NCC2CCCN2S(=O)(=O)c2cccs2)cc1C (stereo not drawn)	-1	0	i	x	10	0	x
CSc1ccccc1NC(=O)COc1ccc(S(=O)(=O)N2CCCC2)cc1	-1	x	12	-9	1	0	0
CCN1CCCC1CNC(=O)c1cc(OC)c(OC)c(OC)c1 (stereo not drawn)	-2	x	3	24	5	0	1
Cc1ccc2onc(CC(=O)O)c2c1	x	x	24	8	0	0	0
Cc1ccc(N2C(=O)C(CN(C)C)C2c2ccccc2)cc1 (stereo not drawn)	0	x	17*	20	-4	0	2
CCC1Nc2ncnc(N3CCc4ccccc4C3)c2N(Cc2ccc(Cl)cc2)C1=O (stereo not drawn)	-2	0	-1	x	10	1	x
CCCn1nnnc1NCc1ccc(SC)cc1	-1	-5	x	6	-3	0	i
CC1(C)NC(=O)N(CCOCCOc2ccc3ccccc3c2Br)C1=O	1	x	14	14	14	0	1
CC1=CC2=NC(=O)/C(=C\c3cc(C)n(-c4ccccc4)c3C)C(=N)N2O1	10	6	0	1	0	4	x
CCOC(=O)c1ccc(-c2ccc3[nH]c4ccccc4c(=O)c3c2)cc1F	-1	1	0	32	-1	-2	x
